This passage reports activity, negative = cell killing and Potency results from PubChem BioAssay (NCATS).

SMILES strings stand for the structures. Inconclusive results are not listed. Activity calls are given as the source filed them. Calls come from the whole dose curve; as a rule, active = well fitted inhibition curve with a large enough effect; inconclusive = small, poorly fitted or top-dose-only effect; inactive = flat fitted curve, though single readings scatter.
% is set by controls: 0 for no effect and ±100 for the full control effect; potency is the fitted concentration of half-maximal effect.

Tested on in one assay: not listed separately
Briefly: Drug repurposing screens with cells derived from glioblastoma tumor samples (AID 1345199). Note: nearly all actives have a fitted effect of over 40% in size. The conditions noted are these: GBM patient neurospheres viability, ATP luminescence, 48 h; at 45.9 µM (top of the series); tumour line D. The procedure, abridged: (§1)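 Four patient lines of CD133+ GBM neurospheres were screened at several concentrations; hits were retested in those lines plus three slower-growing GBM lines, using 48-hour treatment and ATP-based viability.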
Take `CC(C)COC(=O)OCN1C(=O)CN(CCN2CC(=O)N(COC(=O)OCC(C)C)C(=O)C2)CC1=O`: the activity, negative = cell killing was -16.2% (inactive).

As to `COc1cc(-c2ccc(=O)[nH]n2)ccc1OC(F)F`, the activity, negative = cell killing is -28.9% (inactive).

In the case of `C[C@@H]1C(=O)NC2=Nc3cccc(Cl)c3CN21`, the activity, negative = cell killing is -24.2% (inactive).

With `CCCn1c(=O)[nH]c(=O)c2[nH]cnc21`, the activity, negative = cell killing is 9.35% (inactive).

On to `CC(=O)O[C@H]1C[C@@H]2CC[C@@H]3[C@H](CC[C@@]4(C)[C@H]3C[C@H]([N+]3(C)CCCCC3)[C@@H]4OC(C)=O)[C@@]2(C)C[C@@H]1[N+]1(C)CCCCC1`, for which the activity, negative = cell killing is -21.6% (inactive).

Regarding `O=C(O)c1cc2cc(Cc3cccnc3)ccc2o1`, the activity, negative = cell killing was -17.6% (inactive).

Consider `C1CCc2nnnn2CC1`, for which the activity, negative = cell killing was -3.11% (inactive).

The assay is the same for the next values; noted with them: GBM patient neurospheres viability, ATP luminescence, 48 h; at 46 µM (top of the series); tumour line A.
`CC(=O)Oc1ccc(C(c2ccc(OC(C)=O)cc2)c2ccccn2)cc1`: the activity, negative = cell killing is -29.3% (inactive).

For `CN(C)/N=N/c1nc[nH]c1C(N)=O`, the activity, negative = cell killing is -11.7% (inactive).

Consider `CC1(C)CCC(NC(=O)[C@@H](N)CCC(=O)O)CC1`, for which the activity, negative = cell killing was -26.1% (inactive).

Take `Nc1cc(Cl)c(NC2=NCCN2)c(Cl)c1`: the activity, negative = cell killing is -27.8% (inactive).

As for `CCC(NC(C)C)C(O)c1ccc(O)c(O)c1` (configuration not stated), the activity, negative = cell killing was -20.2% (inactive).

Consider `C[N+]1(CCCCC[N+]2(C)CCCC2)CCCC1`, for which the activity, negative = cell killing is -3.4% (inactive).

`CC(C)COC(=O)OCN1C(=O)CN(CCN2CC(=O)N(COC(=O)OCC(C)C)C(=O)C2)CC1=O`: the activity, negative = cell killing is -10.8% (inactive).

For the compound `CCCn1c(=O)[nH]c(=O)c2[nH]cnc21`, the activity, negative = cell killing was -17.3% (inactive).

On to `CC(=O)O[C@H]1C[C@@H]2CC[C@@H]3[C@H](CC[C@@]4(C)[C@H]3C[C@H]([N+]3(C)CCCCC3)[C@@H]4OC(C)=O)[C@@]2(C)C[C@@H]1[N+]1(C)CCCCC1`, for which the activity, negative = cell killing was -27.9% (inactive).

In the case of `C1CCc2nnnn2CC1`, the activity, negative = cell killing was -28.5% (inactive).

Staying with this assay, now noted: GBM patient neurospheres viability, ATP luminescence, 48 h; at 46.1 µM (top of the series); tumour line C.
As for `N[C@H](CO)C(=O)O`, the activity, negative = cell killing was 2.37% (inactive).

With `CN(C)/N=N/c1nc[nH]c1C(N)=O`, the activity, negative = cell killing was -12% (inactive).

`CC1(C)CCC(NC(=O)[C@@H](N)CCC(=O)O)CC1`: the activity, negative = cell killing is -24.2% (inactive).

`O=C1CCC(c2ccc(-n3ccnc3)cc2)=NN1`: the activity, negative = cell killing is -27.3% (inactive).

Consider `Nc1cc(Cl)c(NC2=NCCN2)c(Cl)c1`, for which the activity, negative = cell killing was -9.7% (inactive).

On to `CCC(NC(C)C)C(O)c1ccc(O)c(O)c1` (configuration not stated), for which the activity, negative = cell killing is -19.2% (inactive).

Regarding `C[N+]1(CCCCC[N+]2(C)CCCC2)CCCC1`, the activity, negative = cell killing is -6.31% (inactive).

As to `CC(C)C[C@H]1C(=O)N2CCC[C@H]2[C@]2(O)O[C@](NC(=O)[C@@H]3C=C4c5cccc6[nH]c(Br)c(c56)C[C@H]4N(C)C3)(C(C)C)C(=O)N12`, the activity, negative = cell killing was 12.4% (inactive).

With `N[C@@H](Cc1cnc[nH]1)C(=O)O`, the activity, negative = cell killing was -12.5% (inactive).

On to `CCCC1O[C@@H]2C[C@H]3[C@@H]4CCC5=CC(=O)C=C[C@]5(C)[C@H]4[C@@H](O)C[C@]3(C)[C@]2(C(=O)CO)O1` (some centres not stated), for which the activity, negative = cell killing is -20.2% (inactive).

For the compound `COC(=O)[C@H]1[C@H]2C[C@H]3c4[nH]c5ccccc5c4CCN3C[C@H]2CC[C@@H]1O`, the activity, negative = cell killing is 4.13% (inactive).

As for `CC(C)COC(=O)OCN1C(=O)CN(CCN2CC(=O)N(COC(=O)OCC(C)C)C(=O)C2)CC1=O`, the activity, negative = cell killing is -11% (inactive).

As to `COc1cc(-c2ccc(=O)[nH]n2)ccc1OC(F)F`, the activity, negative = cell killing was -14.1% (inactive).

`C[C@@H]1C(=O)NC2=Nc3cccc(Cl)c3CN21`: the activity, negative = cell killing is -18.1% (inactive).

In the case of `CCCn1c(=O)[nH]c(=O)c2[nH]cnc21`, the activity, negative = cell killing was -18.8% (inactive).

In the case of `CC(=O)O[C@H]1C[C@@H]2CC[C@@H]3[C@H](CC[C@@]4(C)[C@H]3C[C@H]([N+]3(C)CCCCC3)[C@@H]4OC(C)=O)[C@@]2(C)C[C@@H]1[N+]1(C)CCCCC1`, the activity, negative = cell killing is -11.1% (inactive).

In the case of `C[C@]12CC[C@@H]3c4ccc(O)cc4CC[C@H]3[C@@H]1CC[C@@H]2O`, the activity, negative = cell killing is -20.5% (inactive).

As to `C1CCc2nnnn2CC1`, the activity, negative = cell killing was -27% (inactive).

Regarding `CNCCC=C1c2ccccc2CCc2ccccc21`, the activity, negative = cell killing is -6.98% (inactive).

The same assay, now with this note: GBM patient neurospheres viability, ATP luminescence, 48 h; tumour line A.
As for `CCCCCCCCCCCCCCCC[N+](C)(C)CCN(Cc1ccc(OC)cc1)c1ncccn1`, the Potency is 8.91 µM (active).

As for `CC(C)C[C@H]1C(=O)N2CCC[C@H]2[C@]2(O)O[C@](NC(=O)[C@@H]3C=C4c5cccc6[nH]c(Br)c(c56)C[C@H]4N(C)C3)(C(C)C)C(=O)N12`, the Potency is 2.24 µM (active).

In the case of `CCCCOc1cc(C(=O)NCCN(CC)CC)c2ccccc2n1`, the Potency was 3.98 µM (active).

As for `C[C@]12CC[C@@H]3c4ccc(O)cc4CC[C@H]3[C@@H]1CC[C@@H]2O`, the Potency was 31.6 µM (active).

`CNCCC=C1c2ccccc2CCc2ccccc21`: the Potency was 6.31 µM (active).

Another assay deals with astro (control astrocytes). The assay is described as above. The note with it: viability, ATP luminescence, 48 h; series mostly up to 45.9 µM. Summed up: as §1
Turning to `Oc1ccc(Cl)cc1Sc1cc(Cl)ccc1O`, the Potency is 7.94 µM (active).

Turning to `CN(C)/N=N/c1nc[nH]c1C(N)=O`, the Potency entry is “inactive”.

In the case of `C[C@@H]1CN(CCCn2c3ccccc3c3ccccc32)C[C@H](C)N1`, the Potency is 12.6 µM (active).

For the compound `O=C1CCC(c2ccc(-n3ccnc3)cc2)=NN1`, the Potency result is “inactive”.

On to `Nc1cc(Cl)c(NC2=NCCN2)c(Cl)c1`, for which the Potency entry is “inactive”.

For the compound `COc1cc(C=C2CCC/C(=C\c3ccc(O)c(OC)c3)C2=O)ccc1O`, the Potency is 20 µM (active).

Regarding `CCC(NC(C)C)C(O)c1ccc(O)c(O)c1` (configuration not stated), the Potency result was “inactive”.

As for `CC(C)(C)CC(C)(C)c1ccc(O)c(Cc2ccc(Cl)cc2Cl)c1`, the Potency was 22.4 µM (active).

Regarding `C[N+]1(CCCCC[N+]2(C)CCCC2)CCCC1`, the Potency entry was “inactive”.

Regarding `CC(C)C[C@H]1C(=O)N2CCC[C@H]2[C@]2(O)O[C@](NC(=O)[C@@H]3C=C4c5cccc6[nH]c(Br)c(c56)C[C@H]4N(C)C3)(C(C)C)C(=O)N12`, the Potency entry is “inactive”.

For the compound `N[C@@H](Cc1cnc[nH]1)C(=O)O`, the Potency result was “inactive”.

With `CCCC1O[C@@H]2C[C@H]3[C@@H]4CCC5=CC(=O)C=C[C@]5(C)[C@H]4[C@@H](O)C[C@]3(C)[C@]2(C(=O)CO)O1` (some centres not stated), the Potency result is “inactive”.

As to `CCCCCCC[N+](CC)(CC)CCCCc1ccc(Cl)cc1`, the Potency is 8.91 µM (active).

For the compound `COC(=O)[C@H]1[C@H]2C[C@H]3c4[nH]c5ccccc5c4CCN3C[C@H]2CC[C@@H]1O`, the Potency entry is “inactive”.

For the compound `Cc1cccc(C)c1NC(=O)CN1CCN(CCCC(c2ccc(F)cc2)c2ccc(F)cc2)CC1`, the Potency result is “inactive”.

Regarding `NC(=NCCCCCCN=C(N)/N=C(\N)Nc1ccc(Cl)cc1)/N=C(\N)Nc1ccc(Cl)cc1`, the Potency is 11.2 µM (active).

Regarding `CC(C)COC(=O)OCN1C(=O)CN(CCN2CC(=O)N(COC(=O)OCC(C)C)C(=O)C2)CC1=O`, the Potency entry was “inactive”.

On to `CC[C@H](C)C(=O)O[C@H]1CCC=C2C=C[C@H](C)[C@H](CC[C@@H]3C[C@@H](O)CC(=O)O3)[C@H]21`, for which the Potency was 2 µM (active).

For `C[C@@H]1C(=O)NC2=Nc3cccc(Cl)c3CN21`, the Potency entry was “inactive”.

For `CCCn1c(=O)[nH]c(=O)c2[nH]cnc21`, the Potency result is “inactive”.

For the compound `CC(=O)O[C@H]1C[C@@H]2CC[C@@H]3[C@H](CC[C@@]4(C)[C@H]3C[C@H]([N+]3(C)CCCCC3)[C@@H]4OC(C)=O)[C@@]2(C)C[C@@H]1[N+]1(C)CCCCC1`, the Potency result was “inactive”.

As for `O=C(O)c1cc2cc(Cc3cccnc3)ccc2o1`, the Potency result was “inactive”.

Take `Cc1c(N(C)CS(=O)(=O)O)c(=O)n(-c2ccccc2)n1C`: the Potency entry was “inactive”.

As to `C1CCc2nnnn2CC1`, the Potency result was “inactive”.

For `COc1cc(NS(C)(=O)=O)ccc1Nc1c2ccccc2nc2ccccc12`, the Potency is 11.2 µM (active).

On to `CNCCC=C1c2ccccc2CCc2ccccc21`, for which the Potency was 11.2 µM (active).
